Results published in PubChem BioAssay (NCATS).
Results filed as inconclusive are left out. Unless noted, calls come from the whole dose curve; as a rule, active = well fitted curve in either direction with a large enough effect (not every such curve was filed as active); inconclusive = small, poorly fitted or top-dose-only effect, or another doubt; inactive = flat fitted curve, though single readings scatter.

What was measured:
[1] = AP1 Signaling Pathway (AID 357); details: ME-180 AP-1-bla reporter, EGF-induced, beta-lactamase ratio, 5 h; at 17.2 µM (top of the series) unless noted; note: % is set by controls: 0 for no effect and ±100 for the full control effect
Summary of the method: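 AP-1-bla ME-180 cells with beta-lactamase reporter under AP-1 response element, stimulated with EC50 EGF; compounds titrated, 5 hours at 37 degrees Celsius. CCF4 read at 460/530 nm ratio; positive and negative modulators judged by AC50.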

[2] = NFAT Signaling Pathway (AID 444); details: Jurkat NFAT-bla M1, carbachol, beta-lactamase ratio, 5 h; at 17.2 µM (top of the series) unless noted;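 note: carbachol stimulus at about its EC50 of 1 µM final; % is set by controls: 0 for no effect and ±100 for the full control effect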
Summary of the method: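 Jurkat cells with NFAT-driven β-lactamase reporter and co-expressed M1 receptor, stimulated with carbachol (final 1 uM, ~EC50), compound titration, 5 h at 37 °C. CCF4 loaded 1 h at RT; 460/530 nm ratio gave %activity and AC50.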

[3] = Stat Signaling Pathway (AID 446); details: ME-180 (cervical carcinoma) SIE beta-lactamase reporter, IL-6 stimulated, 5 h; at 17.2 µM (top of the series) unless noted;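 note: ME-180 cervical cancer cells given 40 pM IL-6 alongside compound; SIE-controlled beta-lactamase reporter measured as 460/530 nm FRET emission ratio; % is set by controls: 0 for no effect and ±100 for the full control effect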
Summary of the method: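 Overnight-plated ME-180 cells bearing a STAT Inducible Element beta-lactamase reporter; 5 h co-exposure to compound and 40 pM IL-6; values normalized to 300 pM IL-6 and 125 nM JAK inhibitor controls.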

[4] = target: Glucocorticoid receptor (Homo sapiens) (UniProt P04150); test: GR-GFP Redistribution (AID 450;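 active = compounds whose dose series gives a full or clear partial fitted curve of increased nuclear translocation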; note: potency is the fitted concentration of half-maximal effect)
Glucocorticoid receptor (Homo sapiens), sequence (P04150 whole entry, looked up): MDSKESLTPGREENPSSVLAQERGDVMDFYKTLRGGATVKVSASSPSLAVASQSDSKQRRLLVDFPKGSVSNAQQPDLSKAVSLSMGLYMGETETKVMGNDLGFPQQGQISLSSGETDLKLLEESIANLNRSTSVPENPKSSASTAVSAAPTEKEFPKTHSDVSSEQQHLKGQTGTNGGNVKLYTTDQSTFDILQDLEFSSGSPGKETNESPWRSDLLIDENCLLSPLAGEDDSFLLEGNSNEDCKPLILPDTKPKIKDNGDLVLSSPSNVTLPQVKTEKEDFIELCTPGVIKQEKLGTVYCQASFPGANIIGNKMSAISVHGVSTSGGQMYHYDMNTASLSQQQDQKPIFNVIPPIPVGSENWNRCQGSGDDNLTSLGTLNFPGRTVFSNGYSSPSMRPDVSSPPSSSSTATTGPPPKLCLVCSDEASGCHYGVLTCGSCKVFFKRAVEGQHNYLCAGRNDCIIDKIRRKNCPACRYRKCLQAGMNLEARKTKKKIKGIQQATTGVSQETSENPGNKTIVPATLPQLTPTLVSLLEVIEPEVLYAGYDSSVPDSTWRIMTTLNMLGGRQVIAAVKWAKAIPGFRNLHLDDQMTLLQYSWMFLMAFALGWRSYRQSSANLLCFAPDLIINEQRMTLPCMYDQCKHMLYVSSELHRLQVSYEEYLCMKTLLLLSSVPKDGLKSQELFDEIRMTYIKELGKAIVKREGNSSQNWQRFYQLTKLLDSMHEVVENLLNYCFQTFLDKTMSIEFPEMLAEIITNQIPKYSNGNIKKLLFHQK

COc1cccc(Cn2c(OCC3CCCO3)nc3c2c(=O)n(C)c(=O)n3C)c1 (stereo not given)
inactive: activity change, negative = inhibition [1] -4.44% | activity change, negative = inhibition [2] -8.17% | activity, negative = inhibition [3] -4.79% | Potency [4] > 20.6 µM

CC(=O)Oc1ccccc1C1OC(=O)c2ccccc2N1C(C)=O (stereo not given)
inactive: activity change, negative = inhibition [1] 14.3% | activity change, negative = inhibition [2] 12.4% | activity, negative = inhibition [3] 5.01% | Potency [4] > 20.6 µM

N/C(CCN1CCCCC1)=N/O
inactive: activity change, negative = inhibition [1] 8.61% | activity change, negative = inhibition [2] -6.23% | activity, negative = inhibition [3] 2.5% | Potency [4] > 20.6 µM

Cc1cccc(COc2ccc(/C(O)=C3\C(=O)C(=O)N(CCN(C)C)C3c3ccncc3)cc2)c1 (stereo not given)
inactive: activity change, negative = inhibition [1] 4.68% | activity change, negative = inhibition [2] 13.1% | activity, negative = inhibition [3] 2.96% | Potency [4] > 20.6 µM

CCOC(=O)c1oc2cc(O)cc(C)c2c(=O)c1-c1cscn1
inactive: activity change, negative = inhibition [1] 0.0813% | activity change, negative = inhibition [2] 11.5% | activity, negative = inhibition [3] -0.432% | Potency [4] > 20.6 µM

CCCc1[nH]n(-c2nc3ccccc3s2)c(=O)c1C=NCCN1CCOCC1
inactive: activity change, negative = inhibition [1] -6.38% | activity change, negative = inhibition [2] -13.8% | activity, negative = inhibition [3] -4.13% | Potency [4] > 20.6 µM

N#Cc1cccc(-n2c(-c3ccccc3)nnc2-c2ccccc2)c1C#N
inactive: activity change, negative = inhibition [1] 4.78% | activity change, negative = inhibition [2] 5.67% | activity, negative = inhibition [3] 0.928% | Potency [4] > 20.6 µM

CN1C(=O)c2c(sc3c2CCCC3)NC1c1ccccc1O (stereo not given)
inactive: activity change, negative = inhibition [1] -12.2% | activity change, negative = inhibition [2] -10.9% | activity, negative = inhibition [3] -25.9% | Potency [4] > 20.6 µM

Cc1cc(=O)n(CCC(=O)O)c2ccccc12
inactive: activity change, negative = inhibition [1] 4.89% | activity change, negative = inhibition [2] 1.73% | activity, negative = inhibition [3] 3.32% | Potency [4] > 20.6 µM

N#C/C(=C\c1c(N2CCC(C(N)=O)CC2)nc2ccccn2c1=O)S(=O)(=O)c1ccccc1
inactive: activity change, negative = inhibition [1] -8.19% | activity change, negative = inhibition [2] 29.6% | activity, negative = inhibition [3] -1.65% | Potency [4] > 20.6 µM

CN=C1c2cc3c(Br)c(OC)ccc3n2CCN1C
inactive: activity change, negative = inhibition [1] 4.49% | activity change, negative = inhibition [2] -7.64% | activity, negative = inhibition [3] 6.11% | Potency [4] > 20.6 µM

CCCCCSc1nc(C)c(CC(=O)O)c(=O)[nH]1
inactive: activity change, negative = inhibition [1] -1.76% | activity change, negative = inhibition [2] 15.5% | activity, negative = inhibition [3] 12.4% | Potency [4] > 20.6 µM

O=C1CC(c2ccccc2)n2nc(N3C(=O)c4ccccc4C3=O)nc2N1 (stereo not given)
inactive: activity change, negative = inhibition [1] 0.103% | activity change, negative = inhibition [2] -10.6% | activity, negative = inhibition [3] -7.82% | Potency [4] > 20.6 µM

COc1ccc(/C(O)=C2/C(=O)C(=O)N(Cc3ccco3)C2c2cccs2)cc1 (stereo not given)
inactive: activity change, negative = inhibition [1] 7% | activity change, negative = inhibition [2] -13.1% | activity, negative = inhibition [3] -19.8% | Potency [4] > 20.6 µM

O=C(Nc1ccccn1)NC(C(F)(F)F)C(F)(F)F
inactive: activity change, negative = inhibition [1] -3.59% | activity change, negative = inhibition [2] 6.68% | activity, negative = inhibition [3] -3.68% | Potency [4] > 20.6 µM

CCOC(=O)CSc1nc(NC#N)nc(N(CC)CC)n1
inactive: activity change, negative = inhibition [1] 8.62% | activity change, negative = inhibition [2] -5.47% | activity, negative = inhibition [3] -5.41% | Potency [4] > 20.6 µM

C=C(C)CSc1nc(N)c2c3c(sc2n1)CCC3
inactive: activity change, negative = inhibition [1] -27.1% | activity change, negative = inhibition [2] -3.51% | activity, negative = inhibition [3] 4.14% | Potency [4] > 20.6 µM

CCCC(CCC(=O)Nc1ccc(C(=O)OC)cc1)C(=O)O (stereo not given)
inactive: activity change, negative = inhibition [1] -9.55% | activity change, negative = inhibition [2] -16.6% | activity, negative = inhibition [3] 11.7% | Potency [4] > 20.6 µM

CC1(C)C/C(=C(/C#N)C(N)=O)CCO1
inactive: activity change, negative = inhibition [1] -0.694% | activity change, negative = inhibition [2] 2.44% | activity, negative = inhibition [3] 4.37% | Potency [4] > 20.6 µM

Cc1ccc(N2C(=O)[C@@H]3[C@H](C2=O)C2CCCN2[C@@H]3C(=O)c2ccccc2)cc1 (stereo not given in full)
inactive: activity change, negative = inhibition [1] -15.8% | activity change, negative = inhibition [2] 9.36% | activity, negative = inhibition [3] -3.84% | Potency [4] > 20.6 µM

CC(O)CNc1nc2c(c(=O)n(C)c(=O)n2C)n1CCc1ccccc1 (stereo not given)
inactive: activity change, negative = inhibition [1] -2.48% | activity change, negative = inhibition [2] -12.9% | activity, negative = inhibition [3] -8.4% | Potency [4] > 20.6 µM

COCCNc1ncnc2c1cnn2-c1ccc(Cl)cc1
inactive: activity change, negative = inhibition [1] -9.71% | activity change, negative = inhibition [2] -10.4% | activity, negative = inhibition [3] 2.93% | Potency [4] > 20.6 µM

Cc1nc2n[nH]c(N)c2c2c1COC(C)(C)C2
inactive: activity change, negative = inhibition [1] 3.75% | activity change, negative = inhibition [2] -4.48% | activity, negative = inhibition [3] 3.57% | Potency [4] > 20.6 µM

COc1cccc(-c2nn3c(-c4ccccn4)nnc3s2)c1
inactive: activity change, negative = inhibition [1] -5.18% | activity change, negative = inhibition [2] -17% | activity, negative = inhibition [3] 9.86% | Potency [4] > 20.6 µM

CC(NC(=O)NCc1cccnc1)(C(F)(F)F)C(F)(F)F
inactive: activity change, negative = inhibition [1] 12.2% | activity change, negative = inhibition [2] -2.79% | activity, negative = inhibition [3] 2.04% | Potency [4] > 20.6 µM
